These results are taken from PubChem BioAssay (NCI).

Some test systems named below: DU-145 prostate; K-562 leukemia; MALME-3M melanoma; MDA-MB-231 breast; RXF 393 renal; SF-268 CNS; SF-295 CNS; SF-539 CNS; UACC-257 melanoma; HCT-15 colon; HT29 colon; SNB-75 CNS; SNB-19 CNS; U251 CNS; PC-3 prostate; SK-MEL-5 melanoma; UACC-62 melanoma; LOX IMVI melanoma; SK-MEL-28 melanoma.
Test in all cases: NCI-60 one-dose screen, 48 h (100 = growth as untreated, 0 = no growth, -100 = all killed)
Holding throughout (conditions): 10 µM unless noted

The panel holds about 83,000 compounds, 20% with a hit somewhere; the sample as a whole holds those more often.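 48-hour exposure, single concentration, 96-well plates; percent growth endpoint where 0 means no net growth. Active: below 10.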 A number with no mark means an inactive call. Calls of active or inactive are those of the source.

With `OC(COc1ccccc1Cl)COc1ccccc1Cl`, the growth with DU-145 prostate was 116%; with K-562 leukemia, 100%; in the assay on MALME-3M melanoma, 96.8%; in the assay with MDA-MB-231 breast, 101%; with RXF 393 renal, 96.7%; in the assay with SF-268 CNS, 97.3%. Moreover, the growth in the assay on SF-295 CNS was 104%; with SF-539 CNS it was 95.5%; in the assay on UACC-257 melanoma, 120%; in the assay with HCT-15 colon, 86.1%; with HT29 colon it was 92.5%; in the assay with SNB-75 CNS, 85.4%. Besides, the growth in the assay on SNB-19 CNS was 108%; with U251 CNS it was 91.5%; in the assay on PC-3 prostate it was 95.9%; with SK-MEL-5 melanoma, 96.8%; in the assay with UACC-62 melanoma it was 92%; in the assay with LOX IMVI melanoma, 85.3%. Further, in the assay on SK-MEL-28 melanoma, the growth is 94.2%.

On to `NC(=N\N=C/c1cccc([N+](=O)[O-])c1)/C(N)=N\N=C/c1cccc([N+](=O)[O-])c1`, for which the growth in the assay with DU-145 prostate is 58.1%; in the assay with K-562 leukemia it was 36.1%; in the assay on MALME-3M melanoma, 81.4%; with MDA-MB-231 breast, 93.4%; in the assay with RXF 393 renal, 72.9%; with SF-268 CNS, 65.9%. Further, the growth in the assay on SF-295 CNS is 92.9%; in the assay on SF-539 CNS, 89.1%; in the assay with UACC-257 melanoma, 85.6%; with HCT-15 colon it was 51.9%; with HT29 colon, 99.3%; in the assay on SNB-75 CNS, 35.1%. In addition, the growth in the assay with SNB-19 CNS was 105%; in the assay with U251 CNS, 76.6%; in the assay with PC-3 prostate it was 72.2%; with SK-MEL-5 melanoma, 58.2%; in the assay with UACC-62 melanoma, 65%; in the assay with LOX IMVI melanoma, 82%. The growth with SK-MEL-28 melanoma is 77.9%.

As for `COC1=CC(=O)C[C@@H](C)[C@]12Oc1c(Cl)c(OC)cc(OC)c1C2=O`, the growth in the assay with DU-145 prostate was 105%; in the assay with K-562 leukemia, 32.9%; with MALME-3M melanoma it was 85.2%; with MDA-MB-231 breast it was 84.1%; with RXF 393 renal, 86.8%; with SF-268 CNS it was 93.5%. Also, the growth was 96.8% with SF-295 CNS; 104% in the assay with SF-539 CNS; 84.5% with UACC-257 melanoma; 76.9% in the assay with HCT-15 colon; 104% in the assay with HT29 colon; 67.8% in the assay on SNB-75 CNS. For the same compound, the growth in the assay with SNB-19 CNS is 95.7%; in the assay on U251 CNS, 92.1%; with PC-3 prostate it was 87.5%; in the assay on SK-MEL-5 melanoma, 84.3%; with UACC-62 melanoma, 73.3%; with LOX IMVI melanoma, 80.8%. The growth with SK-MEL-28 melanoma was 85.7%.

Turning to `Nc1n[nH]c(-c2cc(Cl)ccc2O)c1-c1ccccc1`, the growth in the assay on DU-145 prostate is 106%; in the assay with K-562 leukemia, 67.9%; in the assay with MALME-3M melanoma it was 82.2%; with MDA-MB-231 breast, 78%; in the assay on RXF 393 renal, 86.4%; in the assay on SF-268 CNS, 92.3%. Further, the growth is 102% with SF-295 CNS; 94.6% with SF-539 CNS; 98.5% with UACC-257 melanoma; 78.5% in the assay with HCT-15 colon; 102% in the assay with HT29 colon; 86% in the assay with SNB-75 CNS. Further, the growth was 102% in the assay on SNB-19 CNS; 89.2% in the assay with U251 CNS; 81% with PC-3 prostate; 92.2% in the assay on SK-MEL-5 melanoma; 66.6% with UACC-62 melanoma; 79.6% in the assay with LOX IMVI melanoma. For the same compound, the growth in the assay with SK-MEL-28 melanoma was 122%.

On to `COCN1CCC2N(COC)CCC3N(COC)CCC1N23` (configuration not stated), for which the growth was 111% in the assay with DU-145 prostate; 111% with K-562 leukemia; 134% with MALME-3M melanoma; 94.1% in the assay on MDA-MB-231 breast; 112% in the assay on RXF 393 renal; 104% in the assay with SF-268 CNS. In addition, the growth in the assay on SF-295 CNS was 113%; in the assay with SF-539 CNS it was 101%; in the assay on UACC-257 melanoma, 98.8%; in the assay with HCT-15 colon, 104%; in the assay with HT29 colon, 105%; in the assay with SNB-75 CNS, 90.8%. For the same compound, the growth in the assay with SNB-19 CNS was 93.6%; in the assay on U251 CNS, 102%; in the assay on PC-3 prostate it was 102%; in the assay with SK-MEL-5 melanoma, 109%; in the assay on UACC-62 melanoma it was 94.3%; in the assay on LOX IMVI melanoma it was 101%. The growth with SK-MEL-28 melanoma is 106%.

For the compound `Cc1c(O)cc(-c2cnc(N/N=C\c3ccc(Cl)cc3)s2)c(O)c1C`, the growth in the assay on DU-145 prostate was 100%; in the assay with K-562 leukemia, 72.2%; with MALME-3M melanoma, 107%; in the assay on MDA-MB-231 breast it was 95.4%; with RXF 393 renal, 81.3%; with SF-268 CNS, 92.4%. In addition, the growth in the assay on SF-295 CNS is 99.9%; with SF-539 CNS it was 78.8%; in the assay with UACC-257 melanoma, 91.2%; in the assay with HCT-15 colon, 85%; with HT29 colon it was 101%; in the assay on SNB-75 CNS, 94.2%. Further, the growth in the assay on SNB-19 CNS was 97%; in the assay with U251 CNS it was 89.9%; with PC-3 prostate, 66.4%; in the assay with SK-MEL-5 melanoma it was 79.8%; in the assay on UACC-62 melanoma, 81.6%; with LOX IMVI melanoma, 62.2%. Further, the growth in the assay on SK-MEL-28 melanoma was 94.4%.

For the compound `COc1cc(/C=C/C(=O)c2c(C)nc3ccccc3c2C)ccc1OCCCN1CCN(C(=O)c2ccco2)CC1`, the growth with DU-145 prostate was 91.4%; in the assay with K-562 leukemia, 59.7%; in the assay on MALME-3M melanoma it was 68.3%; with MDA-MB-231 breast, 75.3%; in the assay on RXF 393 renal it was 74%; in the assay on SF-268 CNS, 87.4%. The growth in the assay with SF-295 CNS was 78.3%; with SF-539 CNS it was 93.3%; in the assay with UACC-257 melanoma it was 62.4%; in the assay on HCT-15 colon, 76.2%; with HT29 colon, 6.55% (active); with SNB-75 CNS, -70.5% (active). Besides, the growth is 99% with SNB-19 CNS; 77.9% with U251 CNS; 88.3% with PC-3 prostate; 33.5% in the assay with SK-MEL-5 melanoma; 65.9% in the assay on UACC-62 melanoma; 81.9% in the assay on LOX IMVI melanoma. In the assay with SK-MEL-28 melanoma, the growth is -29% (active).

As to `COc1ccc(-c2nc3c(N)c(CO)c(C)nc3o2)cc1`, the growth with DU-145 prostate was 102%; in the assay on K-562 leukemia, 91.5%; in the assay on MALME-3M melanoma, 96.7%; in the assay with MDA-MB-231 breast it was 111%; with RXF 393 renal it was 96%; in the assay on SF-268 CNS it was 94.9%. The growth in the assay on SF-295 CNS is 99.1%; with SF-539 CNS, 93.9%; in the assay on UACC-257 melanoma, 101%; with HCT-15 colon, 102%; in the assay with HT29 colon, 97.7%; with SNB-75 CNS it was 98.9%. In addition, the growth was 111% in the assay with SNB-19 CNS; 96.5% with U251 CNS; 103% with PC-3 prostate; 95.3% in the assay on SK-MEL-5 melanoma; 97.7% with UACC-62 melanoma; 93.5% in the assay with LOX IMVI melanoma. The growth in the assay with SK-MEL-28 melanoma is 106%.
